Screening data from PubChem.
DRD3 antagonist: D3 dopamine receptor (human) antagonism; D3R cells, DiscoveRx beta-arrestin luminescence, antagonist mode; active compounds read low; max response, negative = inhibition, %; hit rate 2.5% among 360,000; AID 652054; in the data active = max response below about -50%; inconclusive = no clear call, values can overlap the other calls; also: % is scaled to controls: 0 for no effect and ±100 for the full control effect
Target sequence (P35462 whole entry, looked up): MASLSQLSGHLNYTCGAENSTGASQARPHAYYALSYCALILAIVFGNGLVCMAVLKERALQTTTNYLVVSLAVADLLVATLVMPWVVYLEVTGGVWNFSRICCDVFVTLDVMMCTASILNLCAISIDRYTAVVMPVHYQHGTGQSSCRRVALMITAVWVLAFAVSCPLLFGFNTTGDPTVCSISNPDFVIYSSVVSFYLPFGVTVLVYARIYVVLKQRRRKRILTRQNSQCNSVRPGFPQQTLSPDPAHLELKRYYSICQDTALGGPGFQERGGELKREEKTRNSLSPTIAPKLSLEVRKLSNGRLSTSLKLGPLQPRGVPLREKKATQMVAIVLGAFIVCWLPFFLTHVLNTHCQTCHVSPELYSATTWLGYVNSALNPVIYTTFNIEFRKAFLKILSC
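Cells expressing the human receptor were seeded at 1500 cells/well, incubated overnight at 37 degrees C in 5% CO2, then exposed to library compounds with dopamine controls for 90 minutes at 37 degrees C before luminescent detection.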
ClpP mod: qHTS Assay for Activators of ClpP. Potency, µM (highest dose often 57.5 µM), for inactives: at the highest dose activity change, negative = active. purified B. subtilis ClpP, FRET peptide cleavage, 20 min. hit rate 1.9% among 340,000; active = well fitted falling curve with a large enough effect; inconclusive = small, poorly fitted or top-dose-only effect; inactive = no such curve, though single readings can be large or run the other way; also: potency is read from the fitted curve at half-maximal effect; the source files actives as falling curves though it sought activators and does not explain the sign; nearly all actives have a fitted effect of over 65% in size
Target sequence (P80244 whole entry, looked up): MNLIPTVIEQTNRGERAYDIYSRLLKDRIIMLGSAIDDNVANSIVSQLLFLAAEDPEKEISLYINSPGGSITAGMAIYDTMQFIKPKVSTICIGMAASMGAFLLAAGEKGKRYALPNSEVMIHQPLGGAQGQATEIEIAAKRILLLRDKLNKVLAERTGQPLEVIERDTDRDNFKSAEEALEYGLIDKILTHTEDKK
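Buffer: 100 mM Tris/HCl pH8, 100 mM KCl, 0.05% low protease BSA, 2.5% glycerol, 0.01% Tween-20. ClpP 10 microg/mL final; 20 min RT; delta FRET normalized to ADEP and DMSO controls.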
TDP1 cell noCPT: qHTS for Inhibitors of human tyrosyl-DNA phosphodiesterase 1 (TDP1): qHTS in cells in absence of CPT. DT40 Tdp1-/- hTDP1 cells, no CPT, ATP luminescence, 48 h. Potency, µM (doses to about 46.2 µM), for inactives: at the top dose activity change, negative = growth inhibition, hits mostly inhibitors. hit rate 15% among 420,000. AID 686978, 2013; also: potency is read from the fitted curve at half-maximal effect; % is scaled to controls: 0 for no effect and ±100 for the full control effect; nearly all actives have a fitted effect of over 55% in size
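Growth kinetics read by CellTiter-Glo luminescence after ≥48 hr at 37 °C. Cells: DT40 Tdp1-/- stably carrying human TDP1, 400 per well, compound exposure in the absence of CPT (DMSO vehicle).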
TDP1 cell CPT: DT40-hTDP1 cell growth loss with CPT. Potency, µM (titrated, usually from 46.2 µM), without a hit: top-dose activity change, negative = growth inhibition, hits mostly inhibitors. hit rate 12% among 420,000. AID 686979. chicken DT40 Tdp1-/-;hTDP1 cells + 20 nM CPT, ATP luminescence, 48 h; also: potency is read from the fitted curve at half-maximal effect; % is scaled to controls: 0 for no effect and ±100 for the full control effect; nearly all actives have a fitted effect of over 55% in size
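Chicken DT40 Tdp1-/- cells complemented with human TDP1, 400 cells/well, exposed to compounds plus 20 nM camptothecin for at least 48 h at 37 C; viability read as ATP content by CellTiter-Glo luminescence.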
DRD3 agonist: activates the human D3 dopamine receptor | P35462 | hit rate 0.58% among 410,000 | D3R DiscoveRx beta-arrestin cells, luminescence, 90 min | max activation, %; in the data active = max activation above about 30%; also: 0% is about no effect
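Agonist mode: compounds and dopamine controls were applied to plated cells for 90 min at 37 degrees C after an overnight attachment at 1500 cells/well. Luminescent read-out followed 30 - 60 minutes at room temperature with DiscoveRx detection reagent.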
IL1B secr inh: blocks inflammasome-driven IL-1 beta release. THP-1 LPS/ATP IL-1B secretion, AlphaLISA, 16 h; active compounds read low. activity change, % at 57.5 µM. hit rate 4.7% among 360,000; in the data active = activity change below about -50%; inconclusive = mostly about -30% to -49%; also: % is scaled to controls: 0 for no effect and ±100 for the full control effect
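THP-1 cells pretreated 1 hr with compounds (up to 57.5 uM final), then stimulated with LPS (250 ng/mL final) plus ATP (1.25 mM final); secreted IL-1B measured by AlphaLISA after 16 hr, decreased signal indicating inhibition.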
Active calls of the source: *; ? = inconclusive; . = not tested or not shown; [ ] = remark or other dose. Most compounds without a hit are left out; they make up all but 21% or so of the library. Unless noted, calls follow the shape of the dose curve; as a rule, active = well fitted inhibition curve with a large enough effect; inconclusive = small, poorly fitted or top-dose-only effect; inactive = flat fitted curve, though single readings scatter.

SMILES	DRD3 antagonist	ClpP mod	TDP1 cell noCPT	TDP1 cell CPT	DRD3 agonist	IL1B secr inh
CC(C)N(C)c1ncnc2c1ncn2[C@H]1CN(Cc2ccc(-c3ccccc3)cc2)C[C@@H](CO)O1	15	0%	6.5µM*	7.3µM*	10	-13
CCn1cc(C(=O)N2CCCC(C(=O)c3ccc4ccccc4c3)C2)cn1 (stereo not drawn)	15	-28%	-14%	-10%	-1	-15
CC(C)(C)c1ccc(C(=O)Nc2cccc(-n3cnnn3)c2)cc1	-5	0%	2.6µM*	?	9	-14
CCCN1CCN(c2cc3c(cc2F)c(=O)c(S(=O)(=O)c2ccc(CC)cc2)cn3CC)CC1	.	?	21µM*	?	-17	.
CC1CCN(C(=O)c2[nH]cnc2C(=O)Nc2nccs2)CC1	2	-1%	-10%	4%	7	-3
CCCSc1ncc(Cl)c(C(=O)Nc2ccc(S(=O)(=O)N(C)c3ccccc3)cc2)n1	.	-10%	21µM*	?	0	.
Cc1cccc(N2CCN(C(=S)Nc3ccc4nc(N5CCN(C)CC5)cc(C)c4c3)CC2C)c1 (stereo not drawn)	-22	5%	21µM*	?	-19	-72*
O=C(c1ccc([N+](=O)[O-])c(CS(=O)(=O)c2ccc(Cl)cc2)c1)N1CCCCC1	3	.	?	-3%	4	4
COc1ccccc1CN1CCC2(CC1)c1ccccc1[C@@H](NC(=O)c1ccco1)[C@@H]2OC	.	.	-24%	-17%[9.04 µM]	.	.
C[C@@H]1C(=O)O[C@H]2[C@@H](O)[C@@]34[C@H]5CC(C(C)(C)C)[C@]36[C@@H](OC(=O)[C@@H]6O)O[C@@]4(C(=O)O5)[C@@]12O (stereo partly drawn)	.	.	-11%	2%	.	.
CCOc1cc(/C=N/NC(=O)c2nnn(-c3nonc3N)c2C)ccc1OCc1cccc(F)c1	2	?	-13%	-14%	-4	-8
CCCCN(CC)CCNC(=O)c1cc2c(=O)n(C)c3ccccc3c2n1C	-73*	5%	15µM*	18µM*	-17	-80*
OC(c1ccc2c(c1)OCO2)c1ncc(-c2cccc(C(F)(F)F)c2)[nH]1 (stereo not drawn)	15	-6%	8.2µM*	-35%	2	?
COC(=O)N(C)C[C@@H]1OCc2cnnn2CCCC(=O)N([C@H](C)CO)C[C@@H]1C	11	-1%	-3%	-1%	1	11
O=C(O)CCNC(=O)CCCn1nnc2ccccc2c1=O	-7	-1%	30%	-11%	-7	-5
C(=C\c1nnc2c3ccccc3ncn12)/c1ccccc1	-1	?	4.6µM*	5.2µM*	-11	45
O=C(Nc1ccc(Cl)c(S(=O)(=O)N2CCOCC2)c1)c1ccc(Cl)nc1	-7	-4%	18µM*	?	3	28
Cc1cccc(-n2cnc3c(sc4nc(N5CCOCC5)c5c(c43)CCCC5)c2=O)c1	7	.	21µM*	?	6	?
COc1cc(CN2CCc3nnc(C(NS(C)(=O)=O)C(C)C)n3CC2)ccc1F (stereo not drawn)	.	.	-7%	13%	.	.
COC(=O)c1sccc1-n1cccc1C(=O)N1CCOCC1	1	-1%	-17%	-7%	-1	44
COc1ccc(OCC(=O)NCC(c2ccc(Cl)cc2)N2CCCCC2)cc1 (stereo not drawn)	.	2%	?	21µM*	-18	.
COc1ccc(C)cc1NC(=O)COC(=O)c1ccccc1SCC(=O)N1CCCC1	-16	28µM*	?	?	0	-1
O=[N+]([O-])c1ccc(Cc2cncc(O)c2)cc1	15	1%	?	0%	-2	2
Cc1ccc(OCc2cc(C(=O)N(CCO)Cc3cccs3)no2)cc1C	10	11%	?	?	4	-62*
CCc1ccccc1-n1nnnc1-c1cnccc1C(F)(F)F	4	.	-24%	?	-8	23
SMILES	DRD3 antagonist	ClpP mod	TDP1 cell noCPT	TDP1 cell CPT	DRD3 agonist	IL1B secr inh
O=C(O)c1cccc([N+](=O)[O-])c1C(=O)Nc1ccc2ccccc2c1	7	4%	0%	2%	-5	39
COC1=CC(=O)C(C(=O)c2ccccc2)=CC1=O	.	.	5.8µM*	?	.	.
COc1ccccc1CNc1cc(-c2c(C)noc2C)ncn1	.	.	-10%	-3%	.	.
C=CCn1c(=O)c2ccc(C(=O)NCc3ccccc3)cc2n(Cc2ccccc2Cl)c1=O	12	-3%	7.3µM*	8.2µM*	6	11
CC(C)(C)c1ccc(C(=O)Nc2cccc(C(=O)N3CCOCC3)c2)cc1	2	-3%	?	15µM*	-3	-5
N#C/C(=C\c1ccc(OCc2ccccc2)cc1)C(=O)Nc1nc2c(s1)CCN(Cc1ccccc1)C2	1	2%	21µM*	23µM*	2	22
COc1ccc(C(CCN2CCCC(C)C2)c2c(OC)cc(OC)c3c2OC(=O)CC3c2cc(OC)c(OC)c(OC)c2)cc1 (stereo not drawn)	?	-1%	?	16µM*	-44	-10
COCCNC(=O)C(c1ccccc1)N(CCOC)C(=O)Cn1nnc2ccccc21 (stereo not drawn)	0	-2%	-12%	-7%	0	28
Cc1c(C(=O)NCc2ccc(F)cc2)sc(=O)n1Cc1ccc(Cl)c(Cl)c1	-74*	-3%	?	?	-9	-86*
COc1ccc(-c2nnc(CSc3nc4ccccc4c(=O)n3C)o2)cc1OC	24	-4%	21µM*	15µM*	2	-11
CCCCN(C)C(=O)CNC(=O)c1nn(-c2ccc(OC)cc2OC)c(=O)c2ccccc12	-22	-2%	-15%	13%	-10	16
O=C(c1ccccn1)N1CCN(S(=O)(=O)c2ccc3ccccc3c2)CC1	2	.	-27%	-2%	0	24
CCOc1ccc(S(=O)(=O)n2ccc(C)n2)c2ccccc12	-28	-16%	?	?	-1	-53*
